BAZ2B inh = blocks human BAZ2B | 4.4% of 360,000 active | AlphaScreen BAZ2B-H3K14Ac peptide displacement | Potency, µM (series often up to 114 µM), without a hit: at the top dose activity change, negative = inhibition, most hits filed as inhibitors; note: potency is the fitted concentration of half-maximal effect; % is set by controls: 0 for no effect and ±100 for the full control effect; nearly all actives have a fitted effect of over 60% in size
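Protein-peptide AlphaScreen: BAZ2B 50 nM, b-H3K14Ac 50 nM, 1x PBS pH 7.4 + 0.01% Tween-20. Preincubation 30 min RT; cpd 30 min RT (top 110 uM); beads 20 min RT, light-protected.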
HP1b binding inh = blocks HP1-beta chromodomain binding to methylated histone tails | P83916 | AlphaScreen HP1-beta / biotin-H3K9me3 peptide binding | Potency, µM (doses to about 114 µM), for inactives: at the highest dose activity change, negative = inhibition, hits mostly inhibitors | 0.56% of 390,000 active; note: potency is the fitted concentration of half-maximal effect; nearly all actives have a fitted effect of over 70% in size
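AlphaScreen: HP1-beta (50 nM) preformed 30 min with biotin-H3(1-18)K9me3 peptide (50 nM) in PBS pH 7.4, 0.01% Tween-20. Compound added for 30 min at RT, then streptavidin donor/nickel chelate acceptor beads (10 ug/mL) for 30 min.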
G9a inh = blocks human histone lysine methyltransferase G9a | Q96KQ7 | G9a H3K9 monomethylation, AlphaScreen, 2 h | Potency, µM (highest dose often 102 µM), inactives show at the top dose activity, negative = inhibition, usual class: inhibitors | 8.8% of 350,000 active; note: potency is the fitted concentration of half-maximal effect; % is set by controls: 0 for no effect and ±100 for the full control effect; nearly all actives have a fitted effect of over 75% in size
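AlphaScreen read-out: biotin-H3K9 peptide (500 nM) methylation by 20 nM enzyme with 20 uM SAM, 2 h at room temperature after 15 min compound preincubation; anti-monomethyl H3K9 antibody plus donor/acceptor beads, 10 min dark.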
PLK1 PBD block = inhibitors of human PLK1 polo-box domain binding | Plk1 PBD binding of FITC phosphopeptide, fluorescence polarization | Potency, µM, inactives show max response, negative = inhibition, most hits filed as inhibitors | AID 720504 | 2.8% of 360,000 active; note: potency is the fitted concentration of half-maximal effect; series mostly up to about 57 µM; % is set by controls: 0 for no effect and ±100 for the full control effect; nearly all actives have a fitted effect of over 65% in size
Target sequence (P53350 whole entry, looked up, the tested form may be a part): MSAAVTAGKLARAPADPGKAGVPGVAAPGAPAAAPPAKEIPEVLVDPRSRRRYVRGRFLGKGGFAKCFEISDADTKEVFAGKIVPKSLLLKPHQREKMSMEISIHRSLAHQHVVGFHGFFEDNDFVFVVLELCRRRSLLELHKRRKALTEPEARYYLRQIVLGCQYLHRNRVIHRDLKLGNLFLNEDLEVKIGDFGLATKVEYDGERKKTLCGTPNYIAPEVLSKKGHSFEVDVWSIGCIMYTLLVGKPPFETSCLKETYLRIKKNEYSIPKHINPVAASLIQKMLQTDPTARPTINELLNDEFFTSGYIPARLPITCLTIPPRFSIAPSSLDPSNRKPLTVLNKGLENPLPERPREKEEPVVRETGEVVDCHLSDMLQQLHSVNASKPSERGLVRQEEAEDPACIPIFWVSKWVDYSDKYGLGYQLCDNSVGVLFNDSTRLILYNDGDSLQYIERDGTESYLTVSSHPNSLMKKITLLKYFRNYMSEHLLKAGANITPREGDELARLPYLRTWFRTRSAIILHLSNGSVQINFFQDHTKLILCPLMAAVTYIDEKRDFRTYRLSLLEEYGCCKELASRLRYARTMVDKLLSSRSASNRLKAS
JMJD2A Tudor inh = inhibitors of human JMJD2A Tudor domain; O75164; AlphaScreen JMJD2A-Tudor / H3K4me3 peptide binding; Potency, µM (titrated, usually from 114 µM), for inactives: top-dose activity change, negative = inhibition, hits mostly inhibitors; 4.4% of 390,000 active; AID 504339; note: potency is the fitted concentration of half-maximal effect; % is set by controls: 0 for no effect and ±100 for the full control effect; nearly all actives have a fitted effect of over 50% in size
PI5P4Ka inh = PI5P4K alpha (human) kinase inhibition. P48426. PI5P4Kalpha enzyme, ADP-Glo luminescence, 60 min; stronger effect = lower value. max response, %. 1.2% of 330,000 active; active = max response of -50% or lower; inconclusive = between -30% and -50%; inactive = -30% or higher; note: value at the top dose of about 77 µM; % is set by controls: 0 for no effect and ±100 for the full control effect
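qHTS, 1536-well: enzyme/substrate mix, compound by pin tool, 5 microM ATP final; RT 60 min; ADP-Glo reagents 1 (45 min) then 2 (30 min); luminescence.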
Active calls of the source: *; [ ] = remark or other dose. This is a sample that favours compounds with a hit; in the whole collection about 12% have one here. Unless noted, calls come from the whole dose curve; as a rule, active = well fitted curve in the direction sought with a large enough effect; inconclusive = small, poorly fitted or top-dose-only effect, or another doubt; inactive = no such curve, though single readings can be large; an effect the other way counts as inactive or inconclusive.

Screening CC1CCN(c2ccc3c(c2)S(=O)(=O)c2cccc(C(=O)NC4CC4)c2C3=O)CC1 returned HP1b binding inh 50.3%, PLK1 PBD block 11.0%, JMJD2A Tudor inh -7.2% and PI5P4Ka inh 8.6.
Screening CCOC(=O)[C@]12CCCC=C1N(Cc1cccc3ccccc13)C(=O)[C@H](CC(=O)NCc1ccc(OC)c(OC)c1)C2 returned PLK1 PBD block -12.6% and PI5P4Ka inh -1.4.
Screening CCCCn1c(SCC(=O)c2ccc3c(c2)OCCO3)nnc1-c1ccoc1C returned BAZ2B inh 89.1µM*, HP1b binding inh -3.5%, G9a inh inconclusive, PLK1 PBD block -25.8%, JMJD2A Tudor inh inconclusive and PI5P4Ka inh -6.6.
`CCOc1cc(C(C(=O)NCC2CCCO2)N(C(=O)Cn2nnc3ccccc32)c2ccc(OC)c(OC)c2)ccc1O` (stereo not drawn) gave BAZ2B inh -0.8%, HP1b binding inh 21.3%, G9a inh 44.7µM*, PLK1 PBD block 0.0%, JMJD2A Tudor inh 13.4% and PI5P4Ka inh 2.3.
For COc1ccc(C(=O)C(CCC(CNC(C)(C)C)C(=O)c2ccc(OC)cc2)CNC(C)(C)C)cc1 (stereo not drawn) the results were BAZ2B inh -0.8%, HP1b binding inh 23.7%, G9a inh -28.4%, PLK1 PBD block -13.0%, JMJD2A Tudor inh -13.5% and PI5P4Ka inh 5.7.
For S=c1[nH]nc(COc2ccc(Cl)cc2)n1C1CCCCC1 the results were BAZ2B inh 14.8%, HP1b binding inh 21.3%, G9a inh inconclusive, PLK1 PBD block -22.3% and JMJD2A Tudor inh -18.5%.
For O=C(NC1CC1)C1CC(=O)N(c2cccc(Cl)c2)C1 (stereo not drawn) the results were BAZ2B inh -37.8%, HP1b binding inh 42.6%, G9a inh 25.1µM*, PLK1 PBD block -2.5%, JMJD2A Tudor inh -2.9% and PI5P4Ka inh 2.3.
For COc1ccc2nc3c(cc2c1)Cn1c-3nc2ccccc2c1=O the results were HP1b binding inh 3.2% and JMJD2A Tudor inh 2.8%.
COc1ccc(CN2CCN(C(=O)c3ccco3)CC2)cc1OC was read as BAZ2B inh 39.8µM*, HP1b binding inh 25.1µM*, G9a inh 10µM*, PLK1 PBD block -8.6%, JMJD2A Tudor inh -19.5%[11.4 µM] and PI5P4Ka inh -5.3.
`CCOc1ccc(OCCC(=O)N(CC)CC(=O)Nc2c(F)cccc2F)cc1` gave BAZ2B inh 10.1%, HP1b binding inh 25.4%, G9a inh 13.3%[59 µM], PLK1 PBD block 0.4%, JMJD2A Tudor inh -13.5% and PI5P4Ka inh 2.7.
`Cc1ccc(CSc2nccc(-c3c(C)nc4ccccn34)n2)cc1` gave BAZ2B inh -16.4%, HP1b binding inh 54.2%, PLK1 PBD block -2.1%, JMJD2A Tudor inh -5.3% and PI5P4Ka inh -0.6.
COc1ccc(N=Nc2c(C)[nH]c3ccccc23)cc1 was read as HP1b binding inh inconclusive, PLK1 PBD block 3.7%, JMJD2A Tudor inh 50.1µM* and PI5P4Ka inh -3.2.
`CN(Cc1ccccc1)C(=O)COC(=O)c1cc(=O)[nH]c2ccccc12` gave HP1b binding inh 27.1%, PLK1 PBD block -0.7%, JMJD2A Tudor inh -6.9% and PI5P4Ka inh -1.0.
For Cc1cccc(-n2c(Cc3ccccc3)n[nH]c2=S)c1 the results were BAZ2B inh -19.5%, HP1b binding inh 1.6%, G9a inh 22.4µM*, PLK1 PBD block 2.6%, JMJD2A Tudor inh 31.6µM* and PI5P4Ka inh -1.5.
CC(C)CCn1c(SCC(=O)NC2CCS(=O)(=O)C2)nc2cc(Cl)ccc2c1=O (stereo not drawn) was read as BAZ2B inh 1.1%, HP1b binding inh -3.0%, G9a inh -3.5%, PLK1 PBD block -5.0%, JMJD2A Tudor inh inconclusive and PI5P4Ka inh 8.6.
`CCc1ccc2c(c1)[C@]1(C(=O)N2)[C@@H]2C(=O)N(Cc3ccccc3)C(=O)[C@@H]2[C@@H]2CCCN21` gave BAZ2B inh 1.9%, HP1b binding inh 6.3%, G9a inh 70.8µM*, PLK1 PBD block 2.5%, JMJD2A Tudor inh -31.5% and PI5P4Ka inh -16.8.
For COc1ccc(CNC(=O)C(C#N)c2nc3ccccc3nc2N2CCN(C)CC2)cc1 (stereo not drawn) the results were BAZ2B inh 50.1µM*, HP1b binding inh inconclusive, G9a inh inconclusive, PLK1 PBD block -6.0%, JMJD2A Tudor inh 70.8µM* and PI5P4Ka inh 8.3.
Screening Cn1cc(C=C2C(=O)CC(C)(C)CC2=O)c2ccccc21 returned BAZ2B inh inconclusive, HP1b binding inh -14.5%, G9a inh 44.7µM*, PLK1 PBD block 26.7µM*, JMJD2A Tudor inh inconclusive and PI5P4Ka inh -6.4.
CCOCc1nnc(NC(=O)CSc2ccccc2)s1 was read as BAZ2B inh 6.6%, HP1b binding inh 25.3%, G9a inh -1.5%[12.7 µM], PLK1 PBD block inconclusive, JMJD2A Tudor inh 3.8% and PI5P4Ka inh -12.0.
`COc1ccc(C(=O)N/C(=C/c2ccco2)C(=O)N2CCCCCC2)cc1` gave BAZ2B inh inconclusive, HP1b binding inh 20.8%, G9a inh 35.5µM*, PLK1 PBD block -15.1%, JMJD2A Tudor inh -22.6% and PI5P4Ka inh -5.2.
`CS(=O)(=O)N1CCN(c2ccc(NC(=O)c3ccc(-c4ccc(Cl)cc4)o3)cc2)CC1` gave BAZ2B inh -4.6%, HP1b binding inh 12.5%, G9a inh 12.4%, PLK1 PBD block -4.2% and JMJD2A Tudor inh -22.4%.
Screening Cc1ccc(Cl)cc1N1CCN(C(=O)C2CCCN(S(=O)(=O)c3ccc(Br)s3)C2)CC1 (stereo not drawn) returned BAZ2B inh -23.5%, HP1b binding inh 28.7%, G9a inh -42.8%[59 µM] and JMJD2A Tudor inh -13.0%.
CC(=O)c1cc2c(cc1NC(=O)CSc1nnc(C3CC3)n1C)OCO2 was read as PLK1 PBD block -3.9% and PI5P4Ka inh 2.5.
For CN(CC(=O)Nc1ccc(Cl)cc1)CC(=O)Nc1cccc(Br)c1 the results were BAZ2B inh 0.7%, HP1b binding inh 34.7%, G9a inh 44.7µM*, PLK1 PBD block 2.1%, JMJD2A Tudor inh -5.6% and PI5P4Ka inh 33.3.
CCn1cc(C(=O)O)c(=O)c2cnc(N3CCN(C(=S)Nc4ccc(F)cc4)CC3)nc21 was read as BAZ2B inh -2.7%, HP1b binding inh 32.6%, G9a inh 25.9%, PLK1 PBD block -6.3%, JMJD2A Tudor inh -4.8% and PI5P4Ka inh -1.3.
Screening Cc1ccc(NS(=O)(=O)c2cc3c(cc2F)NC(=O)CC3)cc1Cl returned JMJD2A Tudor inh -24.1%.

Bioassay records as filed in PubChem BioAssay.
